Bioassay records deposited in PubChem by National Center for Advancing Translational Sciences (NCATS).
Shown are actives, neighbours in structure and some others; about 6% of the full set was active somewhere.
D1 antagonist: Antagonist of Human D 1 Dopamine Receptor: qHTS; HEK293 TREx D1 cells, calcium flux, dopamine EC80; active compounds read low; 360,000 compounds, 3.2% hits; AID 504652, 2011; activity change, negative = inhibition, % at 10 µM; D(1A) dopamine receptor (Homo sapiens), P21728; in the data active means activity change below about -30%; further: on the % scale 0 is the no-effect control and ±100 the full control effect
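Using tetracycline-induced force-coupled D1 Hek293 cells and a calcium dye, signals were followed for 180 s after compound, then for 180 s after EC80 dopamine, to detect inhibitors.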
D1 potentiator: Potentiators of Human D1 Dopamine Receptor: qHTS; HEK293 TREx D1 cells, calcium flux, dopamine EC20 potentiation; 360,000 compounds, 0.036% hits; potentiation, % at 10 µM; D(1A) dopamine receptor (Homo sapiens), P21728; in the data active means potentiation above about 30%; further: 0% is about no effect
D1 agonist: Allosteric Agonists of the Human D1 Dopamine Receptor: qHTS; activation, % at 2 µM; HEK293 T-REx D1 cells, calcium flux, agonist mode; AID 504660, 2011; 360,000 compounds, 1% hits; D(1A) dopamine receptor (Homo sapiens), P21728; in the data active means activation above about 30%; further: 0% is about no effect
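Tetracycline-induced HEK293 TREx D1 cells, force-coupled to calcium signalling, were dye-loaded with a no-wash calcium kit. Compound was pin-added after a 10 s baseline. Fluorescence was read kinetically at 1 cycle/s for 180 s, with calcium rises flagged as agonism.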
DRD3 agonist: qHTS of D3 Dopamine Receptor Agonist: qHTS; D(3) dopamine receptor (Homo sapiens), P35462; D3R DiscoveRx beta-arrestin cells, luminescence, 90 min; max activation, %; 410,000 compounds, 0.58% hits; in the data active means max activation above about 30%; further: 0% is about no effect
Target sequence (P35462 whole entry, looked up): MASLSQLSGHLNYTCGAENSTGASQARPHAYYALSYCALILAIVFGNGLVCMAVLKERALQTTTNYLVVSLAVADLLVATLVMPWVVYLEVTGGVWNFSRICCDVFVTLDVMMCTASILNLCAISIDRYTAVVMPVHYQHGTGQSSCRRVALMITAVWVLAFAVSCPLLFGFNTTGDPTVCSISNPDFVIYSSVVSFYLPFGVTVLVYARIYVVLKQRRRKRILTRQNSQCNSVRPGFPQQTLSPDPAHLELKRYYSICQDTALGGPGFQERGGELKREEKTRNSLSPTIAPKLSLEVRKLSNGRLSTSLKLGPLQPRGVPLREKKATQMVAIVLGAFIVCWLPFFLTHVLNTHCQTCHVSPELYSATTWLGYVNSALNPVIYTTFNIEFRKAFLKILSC
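Cells at 1500/well, incubated overnight, then treated with pinned compounds (dopamine as control) for 90 min at 37 degrees C. DiscoveRx reagent added for 30 - 60 minutes at room temperature; luminescence read.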
D3 antag: qHTS of D3 Dopamine Receptor Antagonist: qHTS | 360,000 compounds, 2.5% hits | D3R cells, DiscoveRx beta-arrestin luminescence, antagonist mode; active compounds read low | max response, negative = inhibition, % | D(3) dopamine receptor (Homo sapiens), P35462; in the data active means max response below about -50%; further: on the % scale 0 is the no-effect control and ±100 the full control effect
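Cells expressing the human receptor were seeded at 1500 cells/well, incubated overnight at 37 degrees C in 5% CO2, then exposed to library compounds with dopamine controls for 90 minutes at 37 degrees C before luminescent detection.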
Starred values were filed as active, the others as inactive; ? = inconclusive; / = no result given; ! = not confirmed by another sample.

SMILES	D1 antagonist	D1 potentiator	D1 agonist	DRD3 agonist	D3 antag
O=C(C/C=N\OCc1ccc([N+](=O)[O-])cc1)Nc1ccc(Cl)cc1	-30*	-7	19	-8	-26
CCN(c1ccccc1)S(=O)(=O)c1ccc(OCc2c(C)noc2C)cc1	-32*	-7	16	0	0
COc1ccc(OC)c(Nc2ncnc3c2cnn3-c2cccc(Cl)c2)c1	11	0	-2	-8	/
COc1ccc(CNC(=O)C2=C(C)C(=O)OC23CCN(C(C)=O)CC3)cc1	-3	-3	1	-7	/
Cc1cccc(C)c1NC(=O)c1ccc2sc([C@@H]3O[C@H](CO)[C@H](O)[C@H](O)[C@H]3O)nc2c1	/	/	/	-8	-52*
Cc1cccc(NC(=O)C2CCCN(S(=O)(=O)c3ccc4c(c3)oc(=O)n4C)C2)c1C (configuration not stated)	-24	-2	-2	1	/
COc1cccc2c1C(=O)c1c(O)c3c(c(O)c1C2=O)C[C@@](O)(C(=O)CO)C[C@@H]3O[C@H]1C[C@H](N)[C@H](O[C@@H]2CCCCO2)[C@H](C)O1	/	/	/	-17	/
COc1ccc(C2NCCc3c2[nH]c2ccccc32)cc1COc1ccc(F)cc1 (configuration not stated)	4	0	77*	-10	-6
O=C(/C=C\c1ccc2c(c1)OCO2)NC1CC(=O)N(c2ccc(F)cc2)C1 (configuration not stated)	/	0	0	4	/
COc1ccc(-c2cnc(N)n2C)cc1	-4	0	1	-1	1
COc1ccc(-c2cc(C(F)(F)F)nc(S(=O)(=O)CCCC(=O)Nc3cc(C)on3)n2)cc1OC	-9	-5	2	-10	?
Cc1cccc(OCc2nn[nH]n2)c1C	8	-3	3	68*	-12
O=C(Nc1cccc([N+](=O)[O-])c1)Nc1cccc([N+](=O)[O-])c1	-45*	-9	37*	-2	-17
CCOC(=O)C1=CN(Cc2cccc(Br)c2)S(=O)(=O)N(C)C1C (configuration not stated)	/	/	/	-9	1
CC1OC(O[C@H]2CC[C@]3(C)C4C=C[C@]56OC[C@@]7(CC[C@@H](C)[C@H](C)C75)[C@H](O)C[C@@]6(C)[C@]4(C)CC[C@H]3C2(C)C)C(OC2OC(CO)C(O)C(O)C2OC2OCC(O)C(O)C2O)C(O)C1O (some centres not stated)	41	14	244*	/	/
COc1ccc2nc(C)cc(Nc3ccccc3O)c2c1	-35*	-5	-1	-2	-2
Cc1ccc(CN2CCN(CC3CC4C=CC3C4)CC2)cc1 (configuration not stated)	0	-5	2	-17	-60*
COc1ccc(CNC(=O)c2ccc3c(c2)CCN3S(=O)(=O)c2ccc(C)cc2)cc1	-10	-3	4	8	/
Cc1cc2nc(NC(=O)C3(C)CCN3C(=O)C(C)C)[nH]c2cc1C (configuration not stated)	/	/	/	66*	-18
CCC(C)Sc1cccc(-c2nc3ccccn3c2NCc2ccccc2)c1 (configuration not stated)	/	/	/	33*	97
Cc1ccc2oc(C(=O)N(Cc3ccccc3F)C3CCS(=O)(=O)C3)c(C)c2c1 (configuration not stated)	-11	2	19	-4	/
Fc1ccc2[nH]c3c(N4CCN(c5ccccc5)CC4)ncnc3c2c1	-28	-7	14	5	-13
CC(C)CNC1CCS(=O)(=O)C1 (configuration not stated)	-13	10	1	-11	-2
CCOC(=O)c1ccccc1NC1c2ccccc2C(=O)N1C1CCN(C(=O)OCC)CC1 (configuration not stated)	3	2	12	0	24
CCN(CC)S(=O)(=O)c1ccc(N2CCN(CCOc3ccc(OC)cc3)CC2)nc1	-17	-5	8	61*	-6
SMILES	D1 antagonist	D1 potentiator	D1 agonist	DRD3 agonist	D3 antag
c1ccc(CN2CCN(C(c3ccccc3)c3nnnn3Cc3ccccc3)CC2)cc1 (configuration not stated)	17	-9	0	-10	0
COC(=O)CSc1ncnc2c1sc1nc(N3CCOCC3)c3c(c12)CCCC3	7	0	1	2	-11
COc1ccc(CN(CC(=O)NC2CCCC2)C(=O)c2csnn2)cc1	-49*	-13	1	-1	-4
CSCCC(=O)N(C)CC1CCN(CCc2cccc(C(F)(F)F)c2)CC1	-4	-4	3	-16	-7
CC(C)c1ccc(Nc2c(-c3ccccc3O)nc3cnccn23)cc1	-16	1	4	38*	/
CCOc1ccc(CC(=O)Nc2c(C(=O)c3ccccc3)oc3ccc(OC)cc23)cc1OCC	-9	-4	0	3	/
Cc1ccc(N2C(=O)CS(=O)(=O)C23C(=O)N(Cc2ccc(Cl)cc2)c2ccccc23)cc1C (configuration not stated)	6	-3	7	-4	/
COc1ccc(C(=O)Nc2cccc(NC(=O)c3cccs3)c2)cc1	-31*	-5	3	-5	8
Cn1cnnc1SCC(=O)Nc1ccc(C#N)cc1	-37*	-3	0	0	/
CCOc1ccc(NC(=O)CSc2nc(-c3cccs3)cc(C(F)(F)F)c2C#N)cc1	12	0	4	8	/
COc1ccc(CN2C3CCC2CC(NC(=O)c2cccc(F)c2)C3)cc1 (configuration not stated)	-26	-11	8	-15	-86*
CCCNC(=O)c1c(N)n(-c2cccc(OC)c2)c2nc3ccccc3nc12	-14	-8	1	4	75
CCc1ccc(C(C)NC(=S)NCc2ccc(F)cc2)cc1 (configuration not stated)	3	-1	76*	-1	-8
COc1ccc(C2SCCN2C(=S)Nc2cccc(C(F)(F)F)c2)cc1 (configuration not stated)	-36*	-9	56*	-33	-29
CCOC(=O)c1cc(-c2ccc(F)cc2)n(CCC(=O)NCc2ccc(C)cc2)c1C	2	-4	6	-5	/
C[C@H]1O[C@@H](O[C@H]2[C@@H](O)C[C@H](O[C@H]3[C@@H](O)C[C@H](O[C@H]4CC[C@@]5(C)[C@H](CC[C@@H]6[C@@H]5C[C@@H](O)[C@]5(C)[C@@H](C7=CC(=O)OC7)CC[C@]65O)C4)O[C@@H]3C)O[C@@H]2C)C[C@H](O)[C@@H]1O	-32*!	-2	2	1	66
Cc1ccccc1OCC(=O)N/N=C1\SCC(=O)N1Cc1ccccc1	-43*	-1	1	2	9
Cn1cc(C(=O)N2CCc3ccccc3C2)c(=O)c2cc(S(=O)(=O)N3CCOCC3)ccc21	-6	0	-2	7	5
COc1ccccc1C=CC(=O)C=Cc1ccccc1OC	/	/	/	-6	?
CCN(Cc1ccccc1)Cc1c(O)ccc2c(=O)c(-c3ccccc3OC)c(C(F)(F)F)oc12	-2	0	-1	-7	/
